Data on 62 molecules can be found in publication PMC8769072, “Proteome‐scale mapping of binding sites in the unstructured regions of the human proteome” (Molecular Systems Biology, 2022).

Chain of CRK 124-198, P46108 (P46108 124-198): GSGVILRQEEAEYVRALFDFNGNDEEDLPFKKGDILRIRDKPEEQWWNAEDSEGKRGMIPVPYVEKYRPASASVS
Chain of CEP55 160-217, Q53EZ4 (Q53EZ4 160-217): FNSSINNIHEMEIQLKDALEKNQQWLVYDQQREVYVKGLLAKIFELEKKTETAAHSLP
Chain of CLTC 1-364, Q00610 (Q00610 1-364): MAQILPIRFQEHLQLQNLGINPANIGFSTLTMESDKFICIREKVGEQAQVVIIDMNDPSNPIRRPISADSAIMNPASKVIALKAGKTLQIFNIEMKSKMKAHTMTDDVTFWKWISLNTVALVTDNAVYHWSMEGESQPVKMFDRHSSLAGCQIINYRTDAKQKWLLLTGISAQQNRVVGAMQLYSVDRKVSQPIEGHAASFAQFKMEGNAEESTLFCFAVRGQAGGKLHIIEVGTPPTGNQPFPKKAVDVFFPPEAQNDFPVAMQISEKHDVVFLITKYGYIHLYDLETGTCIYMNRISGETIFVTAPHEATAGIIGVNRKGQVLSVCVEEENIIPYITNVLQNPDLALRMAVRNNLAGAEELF
Chain of AP2B1 700-937, P63010 (P63010 700-937): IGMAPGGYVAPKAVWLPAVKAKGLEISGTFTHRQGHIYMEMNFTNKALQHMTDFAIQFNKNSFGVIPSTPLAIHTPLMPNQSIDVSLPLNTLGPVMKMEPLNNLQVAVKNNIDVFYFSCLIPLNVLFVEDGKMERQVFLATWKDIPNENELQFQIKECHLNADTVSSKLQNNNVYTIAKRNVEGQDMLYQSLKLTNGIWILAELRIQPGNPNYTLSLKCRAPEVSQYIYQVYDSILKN

For the molecule NSTSRPTLPVKSLAQR [SZRD1, Q7Z422], in the test with CRK 124-198, P46108, the “selected by phage display” value is “confidence 2 (active)”.

With GGLLHWERLLGGLGGE [NCKAP5L, Q9HCH0], in the test with CALM1 2-149, P0DP23, the “selected by phage display” value is “confidence 2 (active)”.

On to LSETVTKPPLPQKNTA [NSUN7, Q8NE18], for which, in the test with CRK 124-198, P46108, the “selected by phage display” value is “confidence 3 (active)”.

In the case of PPAAVYYAPAGPTSAQ [AKNA, Q7Z591], the “selected by phage display” value with CEP55 160-217, Q53EZ4 was “confidence 3 (active)”.

As for PPSADYSTPPHRTVPE [BAHD1, Q8TBE0], the “selected by phage display” value with CEP55 160-217, Q53EZ4 is “confidence 3 (active)”.

In the case of NLPPPLPPKKYAITSV [USP53, Q70EK8], the “selected by phage display” value with CRK 124-198, P46108 is “confidence 2 (active)”.

In the case of PTPVLMNQPPQIAPKR [EIF4G1, Q04637], the “selected by phage display” value with CRK 124-198, P46108 is “confidence 3 (active)”.

Consider PPVPPKSEAVREEARL [GAREM1, Q9H706], for which, in the test with CRK 124-198, P46108, the “selected by phage display” value is “confidence 4 (active)”.

PALPSKLLSSGSAKAD [IL17RD, Q8NFM7]: the “selected by phage display” value with CRK 124-198, P46108 is “confidence 3 (active)”.

Consider EISNRWKLAQVQVQKD [EXOSC10, Q01780], for which the “selected by phage display” value with CALM1 2-149, P0DP23 was “confidence 2 (active)”.

On to GQVQVADLLGINGTGE [CCDC141, Q6ZP82], for which, in the test with CLTC 1-364, Q00610, the “selected by phage display” value was “confidence 2 (active)”.

For the molecule AWKTALLANVGTISAI [PERM1, Q5SV97], the “selected by phage display” value with CALM1 2-149, P0DP23 was “confidence 2 (active)”.

Take GTHWRVLGLALLSVGV [CD3E, P07766]: the “selected by phage display” value in the test with CALM1 2-149, P0DP23 is “confidence 3 (active)”.

With ANTLPVSGNLIDLYGN [MITF, O75030], in the test with CLTC 1-364, Q00610, the “selected by phage display” value is “confidence 3 (active)”.

For the molecule KWPSLATLAATPISSS [AGAP7P, Q5VUJ5], the “selected by phage display” value in the test with CALM1 2-149, P0DP23 is “confidence 3 (active)”.

In the case of DWSNLVDAAKAYEVQR [SIPA1L1, O43166], the “selected by phage display” value with CALM1 2-149, P0DP23 is “confidence 3 (active)”.

As for AREPPADVWTPPARAS [TRIM25, Q14258], the “selected by phage display” value in the test with CEP55 160-217, Q53EZ4 was “confidence 2 (active)”.

Take PPFTDYRQPPLDYRQP [MAGI2, Q86UL8]: the “selected by phage display” value with CEP55 160-217, Q53EZ4 was “confidence 3 (active)”.

Regarding TNLPDVPNKSAPSPTS [ZNF462, Q96JM2], in the test with CRK 124-198, P46108, the “selected by phage display” value is “confidence 2 (active)”.

As for WPLLRKQLEGRLALPS [SPATA31A6, Q5VVP1], the “selected by phage display” value with CALM1 2-149, P0DP23 was “confidence 2 (active)”.

STWGTVKDSLKALSSA [SRARP, Q8NEQ6]: in the test with CALM1 2-149, P0DP23, the “selected by phage display” value is “confidence 2 (active)”.

As to WKTLKERESILKLLDG [TADA3, O75528], the “selected by phage display” value with CALM1 2-149, P0DP23 is “confidence 3 (active)”.

As to SADLIQFEERPQEPSE [MARF1, Q9Y4F3], the “selected by phage display” value with CLTC 1-364, Q00610 was “confidence 3 (active)”.

As to MAAWKSWTALRLAATV [TMX3, Q96JJ7], in the test with CALM1 2-149, P0DP23, the “selected by phage display” value was “confidence 2 (active)”.

AWSDVVGRRSSLLAAI [MFSD9, Q8NBP5]: the “selected by phage display” value with CALM1 2-149, P0DP23 is “confidence 2 (active)”.

With WQRLQSNPHLKEGSVT [ACY1, Q03154], in the test with CALM1 2-149, P0DP23, the “selected by phage display” value was “confidence 2 (active)”.

With MMLSEQAQKWFPTHVQ [RAB11FIP2, Q7L804], the “selected by phage display” value in the test with CALM1 2-149, P0DP23 was “confidence 2 (active)”.

As for WSYLMHFLFDHSNLGS [OR52I1, Q8NGK6], in the test with CEP55 160-217, Q53EZ4, the “selected by phage display” value was “confidence 2 (active)”.

Take QVPSLPLKDSQELTAS [ZKSCAN5, Q9Y2L8]: the “selected by phage display” value with CRK 124-198, P46108 was “confidence 4 (active)”.

For the molecule EHNLITWTDGPPPVQF [MAU2, Q9Y6X3], in the test with CLTC 1-364, Q00610, the “selected by phage display” value is “confidence 4 (active)”.

In the case of SLISWDEPGVDFYSKP [PIK3C2B, O00750], the “selected by phage display” value in the test with CLTC 1-364, Q00610 was “confidence 4 (active)”.

Consider SFWLFRVSPTTFPFLY [ATP8B3, O60423], for which the “selected by phage display” value in the test with CALM1 2-149, P0DP23 is “confidence 2 (active)”.

With MAVGPPDAPVGGPLTF [INO80E, Q8NBZ0], in the test with CEP55 160-217, Q53EZ4, the “selected by phage display” value was “confidence 2 (active)”.

With LWLALRETVYDPSLPA [DISP2, A7MBM2], the “selected by phage display” value with CALM1 2-149, P0DP23 is “confidence 3 (active)”.

KEPPAKVPEVPKKIVV [TTN, Q8WZ42]: in the test with CRK 124-198, P46108, the “selected by phage display” value is “confidence 3 (active)”.

Take MQIPQAPWPVVWAVLQ [PDCD1, Q15116]: the “selected by phage display” value with AP2B1 700-937, P63010 was “confidence 4 (active)”.

Regarding AVPSNASWEQAMKMVV [PRPF40B, Q6NWY9], in the test with CALM1 2-149, P0DP23, the “selected by phage display” value is “confidence 2 (active)”.

With LWPVLRSDAFSGLTAL [FIGN, Q5HY92], in the test with CALM1 2-149, P0DP23, the “selected by phage display” value was “confidence 3 (active)”.

For the molecule VTAGWTWPALRTLSSL [NFKBIE, O00221], the “selected by phage display” value with CALM1 2-149, P0DP23 was “confidence 2 (active)”.

Take SISSQVSSAVMKSLLA [IL16, Q14005]: the “selected by phage display” value with CALM1 2-149, P0DP23 is “confidence 2 (active)”.

In the case of PPPLPPKPRISSYPED [MAP4K5, Q9Y4K4], the “selected by phage display” value in the test with CRK 124-198, P46108 was “confidence 2 (active)”.

As for DRSWHQMVVRALSSQE [HSH2D, Q96JZ2], the “selected by phage display” value in the test with CALM1 2-149, P0DP23 is “confidence 2 (active)”.

In the case of PPSQSYGGGPAQVPLP [ANXA7, P20073], in the test with CEP55 160-217, Q53EZ4, the “selected by phage display” value is “confidence 2 (active)”.

Turning to PPATSYAPSDVPSGVA [MALL, Q13021], the “selected by phage display” value with CEP55 160-217, Q53EZ4 was “confidence 2 (active)”.

Turning to DAKAPPTAAYAGAAPA [CEBPB, P17676], the “selected by phage display” value with CEP55 160-217, Q53EZ4 was “confidence 4 (active)”.

For PQSPPASMYGSTGSLL [PSD, A5PKW4], the “selected by phage display” value with CEP55 160-217, Q53EZ4 was “confidence 2 (active)”.

Regarding WNLLQQQTTTTSSKNL [KRT4, P19013], the “selected by phage display” value with CALM1 2-149, P0DP23 is “confidence 3 (active)”.

Turning to PYPKWNSVFDQLTQVV [MAP2K4, P45985], the “selected by phage display” value with CALM1 2-149, P0DP23 was “confidence 3 (active)”.

Regarding TNWTLLKSDMNKPHLI [TTLL6, Q8N841], the “selected by phage display” value with CALM1 2-149, P0DP23 was “confidence 2 (active)”.

For the molecule LPLIDFADTPEAHVAV [GTSE1, Q9NYZ3], the “selected by phage display” value with CLTC 1-364, Q00610 was “confidence 3 (active)”.

With DLLSGDLIFLGSDSHP [GJB5, O95377], the “selected by phage display” value with CLTC 1-364, Q00610 was “confidence 3 (active)”.

In the case of SIPRSWPSAHSVSNIL [PAX1, P15863], in the test with CALM1 2-149, P0DP23, the “selected by phage display” value was “confidence 2 (active)”.

With SNWSPLGPPSSPYGAA [MAML3, Q96JK9], in the test with CEP55 160-217, Q53EZ4, the “selected by phage display” value is “confidence 2 (active)”.

For the molecule GPPSLNYIPPVLQLSG [TEX14, Q8IWB6], the “selected by phage display” value with CEP55 160-217, Q53EZ4 is “confidence 2 (active)”.

AWKSLTDKVQEARSNA [KMT2A, Q03164]: the “selected by phage display” value in the test with CALM1 2-149, P0DP23 is “confidence 2 (active)”.

For the molecule APSLPGKGSGASVALM [ZNF469, Q96JG9], the “selected by phage display” value in the test with CRK 124-198, P46108 is “confidence 3 (active)”.

Turning to GLLLMEEEGHSDLISF [TMEM94, Q12767], the “selected by phage display” value in the test with CLTC 1-364, Q00610 was “confidence 4 (active)”.

PVSSLAEPDLINFMDF [DENND4C, Q5VZ89]: in the test with CLTC 1-364, Q00610, the “selected by phage display” value is “confidence 2 (active)”.

Take AQDFFQRWKQLSLPQQ [AP2A1, O95782]: the “selected by phage display” value with CALM1 2-149, P0DP23 was “confidence 2 (active)”.

On to LSIPVTSEPPALPPKP [DOCK4, Q8N1I0], for which the “selected by phage display” value with CRK 124-198, P46108 was “confidence 2 (active)”.

Turning to VGSLIDFGPEAPTSSP [KIAA0513, O60268], the “selected by phage display” value with CLTC 1-364, Q00610 is “confidence 3 (active)”.

As to EVAFGKEGLWKLLGGF [GNL3, Q9BVP2], in the test with CALM1 2-149, P0DP23, the “selected by phage display” value is “confidence 2 (active)”.
